# Compound activity from PubChem.
# HTT aggregate: qHTS Multiplex Assay to Identify Dual Action Probes in a Cell Model of Huntington: Aggregate Formation (GFP); Potency, µM (top dose mostly 46.1 µM), for inactives: top-dose activity change, negative = inhibition, most hits filed as inhibitors; PC12 HttQ103-GFP aggregates, Acumen cytometry, 40 h; 1.1% of 220,000 active; note: potency is the fitted concentration of half-maximal effect; % is set by controls: 0 for no effect and ±100 for the full control effect; nearly all actives have a fitted effect of over 60% in size
#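 Using laser scanning cytometry, GFP-positive aggregates were counted after lysis of PC12 cells induced with 100 nM tebufenozide to express HTT exon 1 Q103–GFP. Compounds were tested in titration.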
# HTT ATP protect: qHTS Multiplex Assay to Identify Dual Action Probes in a Cell Model of Huntington: Cytoprotection (ATP); PC12 HTT-Q103 induced, cytoprotection, ATP luminescence, 40 h; Potency, µM (top dose mostly 56.4 µM), for the others: cytoprotection (ATP increase), most hits filed as activators; 0.14% of 230,000 active; note: potency is the fitted concentration of half-maximal effect; % of control where 0% means no effect; nearly all actives have a fitted effect of over 45% in size
#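 Readout: ATPlite luminescence (ATP level). Model: stable PC12, inducible Htt exon1 Q103-GFP. Inducer: tebufenozide, 100 nM final. Compounds: dose series. No G418 in medium.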
# ALDH1A1 block: qHTS Assay for Inhibitors of Aldehyde Dehydrogenase 1 (ALDH1A1). Aldehyde dehydrogenase 1A1 (Homo sapiens), P00352. Purified ALDH1A1, NADH fluorescence, propionaldehyde substrate. 7.3% of 220,000 active. Potency, µM (series often up to 75.3 µM), without a hit: top-dose activity, negative = inhibition, usual class: inhibitors; active = well fitted inhibition curve with a large enough effect, not every such curve was filed as active; inconclusive = small, poorly fitted or top-dose-only effect, or another doubt; inactive = no such curve, though single readings can be large or run the other way;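 note: potency is the fitted concentration of half-maximal effect; plate controls were no enzyme wells and a reference inhibitor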
# HPGD inh: qHTS Assay for Inhibitors of HPGD (15-Hydroxyprostaglandin Dehydrogenase) | 15-hydroxyprostaglandin dehydrogenase [NAD(+)] (Homo sapiens), P15428 | purified HPGD, NADH fluorescence kinetic, PGE2 substrate | Potency, µM, for the others: at the top dose activity change, negative = inhibition, most hits filed as inhibitors | 4.3% of 150,000 active | AID 894, 2007; active = well fitted inhibition curve with a large enough effect, not every such curve was filed as active; inconclusive = small, poorly fitted or top-dose-only effect, or another doubt; inactive = no such curve, though single readings can be large or run the other way; note: potency is the fitted concentration of half-maximal effect; % is set by controls: 0 for no effect and ±100 for the full control effect
#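 20 nM HPGD preincubated 15 min at room temperature with compound in 50 mM Tris-HCl pH 8, 0.01% Tween 20. Started with 1 mM NAD+ and 30 uM prostaglandin E2; NADH fluorescence (360/450 nm) read 5 times over 30-s intervals, last minus first.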
# CBFb-RUNX1 inh: qHTS Assay for Compounds Blocking the Interaction Between CBF-beta and RUNX1 for the Treatment of Acute Myeloid Leukemia. AlphaScreen CBFb-His/RUNX1-biotin binding, biochemical. 230,000 tested, under 10 active. Runt-related transcription factor 1 (Homo sapiens) + Core-binding factor subunit beta …. Potency, µM (highest dose often 59.8 µM), for inactives: at the top dose activity, negative = inhibition, usual class: inhibitors; note: % of control where 0% means no effect
# Target sequence (Q01196 whole entry, looked up): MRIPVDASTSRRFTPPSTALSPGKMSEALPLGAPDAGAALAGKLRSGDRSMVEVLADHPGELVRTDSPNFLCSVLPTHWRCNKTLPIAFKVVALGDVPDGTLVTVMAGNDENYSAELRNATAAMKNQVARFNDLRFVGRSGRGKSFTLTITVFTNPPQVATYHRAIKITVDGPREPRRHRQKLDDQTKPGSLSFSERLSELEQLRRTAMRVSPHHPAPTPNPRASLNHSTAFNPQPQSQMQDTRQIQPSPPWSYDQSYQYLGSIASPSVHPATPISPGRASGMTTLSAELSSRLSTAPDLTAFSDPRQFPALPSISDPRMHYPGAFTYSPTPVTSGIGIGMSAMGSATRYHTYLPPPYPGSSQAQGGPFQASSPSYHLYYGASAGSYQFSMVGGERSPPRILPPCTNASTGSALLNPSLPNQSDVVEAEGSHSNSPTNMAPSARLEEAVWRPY
# Target sequence (Q13951 whole entry, looked up): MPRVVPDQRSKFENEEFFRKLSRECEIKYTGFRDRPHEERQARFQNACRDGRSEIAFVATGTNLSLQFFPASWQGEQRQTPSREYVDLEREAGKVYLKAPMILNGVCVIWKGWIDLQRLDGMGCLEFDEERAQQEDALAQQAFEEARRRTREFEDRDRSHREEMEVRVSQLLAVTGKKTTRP
#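 His-tagged CBF-beta and biotinylated RUNX1 (30 nM each) were premixed 20 min at room temperature, exposed to compound for 15 min, then given nickel-chelate and streptavidin AlphaScreen beads (50 ng each). After 90 min, AlphaScreen signal was read.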
# PNC inhibitor: High Content Assay for Compounds that inhibit the Assembly of the Perinucleolar Compartment; PC3M PTB-GFP, PNC prevalence imaging, 16 h; stronger effect = lower value; activity change (PNC), negative = inhibition, % at 10 µM; 3.1% of 140,000 active; AID 2417, 2010;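 active = readout at or below -70, meaning at least 70% loss of cells showing the perinucleolar compartment, a nuclear body marking cancer cells; inconclusive = readout between -30 and a set limit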;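 note: plate controls were DMSO wells for no effect and camptothecin positive control wells for full effect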
#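 Read-out is percentage of cells bearing a perinucleolar compartment, from automated 20x imaging of fixed, Hoechst-stained PC3M PTB-GFP cells. Cells were seeded 4 h, then exposed 16 h to compound (23 nl of library stock) in duplicate plates.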
# Numbers without * were called inactive; ? = inconclusive; nt = no result shown; ! = a repeat was not active; [ ] = dose if it differs, or a comment. A selection: hits, their analogues and other compounds. The true share with any hit is near 11%. Unless noted, calls come from the whole dose curve; as a rule, active = well fitted curve in the direction sought with a large enough effect; inconclusive = small, poorly fitted or top-dose-only effect, or another doubt; inactive = no such curve, though single readings can be large; an effect the other way counts as inactive or inconclusive.
SMILES,HTT aggregate,HTT ATP protect,ALDH1A1 block,HPGD inh,CBFb-RUNX1 inh,PNC inhibitor
O=C(c1cc(C(F)(F)F)cc(C(F)(F)F)c1)N1CCC2(CC1)CCN(c1ccccc1)CC2,nt,-19%,0%,-5%,nt,nt
CN(C)CCN(C(=O)c1ccc(N2C(=O)CCC2=O)cc1)c1nc2cc3c(cc2s1)OCCO3,3%,-36%,28µM*,nt,5%,nt
CN1C(=O)/C(=N\OC(=O)c2cccc3ccccc23)c2ccccc21,3%,7%,14µM*,?,4%,38
O=C(/C=C/c1ccccc1)NCc1ccco1,8%[9.22 µM],-1%[10 µM],6µM*,nt,1%,nt
CN(C)Cc1ccc(-c2cc3onc(-c4ccccc4)c3c(=O)n2C)cc1,nt,-4%[10 µM],-4%[13.5 µM],-2%,nt,nt
Oc1cccc2c(NC(=S)Nc3ccc(OC(F)F)cc3)cccc12,13µM*,-21%[10 µM],?,?,0%,115
O=C(NCCCCN1CCCC1)c1ccc(Cc2nc3ccccc3[nH]2)cc1,nt,nt,-15%,-10%,nt,nt
O=C(c1ccco1)N1CCN(CC2CC3C=CC2C3)CC1 (configuration not stated),-10%,13%[10 µM],?,2%,9%,35
O=C(COC(=O)COc1ccccc1[N+](=O)[O-])Nc1ccccc1Br,21%,-31%[10 µM],18µM*,-18%,17%,-2
CCCCNC(=O)COC(=O)CNC(=O)c1cc(Cl)cc([N+](=O)[O-])c1,-2%,-35%,2%,nt,-2%,nt
Cn1c(=O)c([N+](=O)[O-])c(NC2CCS(=O)(=O)C2)c2ccccc21 (configuration not stated),-25%[9.22 µM],6%[10 µM],nt,nt,7%,nt
CN1CCN(CCc2ccc(Cl)c(Cl)c2)CC1,nt,-178%,10%,1%,-7%,nt
O=C(OCC(=O)N1CCN(C(=O)c2ccco2)CC1)c1cc(S(=O)(=O)Nc2ccc(Cl)cc2)ccc1O,20%,-15%,14µM*,nt,-4%,nt
Cc1cccc(C)c1OCC(=O)N1CC2(C)CC1CC(C)(C)C2 (configuration not stated),0%,15%,1%,-8%,6%,21
NC(=O)C1CCN(c2ccc([N+](=O)[O-])cc2Cl)CC1,-3%,-16%,20µM*,nt,11%,nt
Cn1c(SCC(=O)c2ccc3c(c2)OCCO3)nnc1C1CC1,3%,25%[1.9 µM],20µM*,-8%,4%,?
Cc1ncc([N+](=O)[O-])n1CCO,8%,?,7.9µM*!,-21%,15%,43
CC(C)[C@H](NC(=O)c1ccccc1Cl)C(=O)NC1CCCCCC1,3%,3%[10 µM],0%,nt,5%,nt
O=C(O)[C@@H]1[C@@H]2C[C@H]([C@@H](Br)[C@H]2N2C(=O)CCC2=O)[C@@H]1C(=O)O,nt,-4%[10 µM],-3%[13.5 µM],-7%,nt,nt
Cc1cccc2cc(CN(Cc3cccs3)Cc3nnnn3Cc3ccccc3)c(=O)[nH]c12,-18%,-17%[10 µM],2.8µM*,-29%,-7%,-3
Clc1c(-c2nnc3n2CCC3)sc2ccccc12,12%,0%[1.9 µM],?,28µM*,3%,34
Cc1nn(-c2ccccc2)c(Cl)c1C(=O)NC1CCCCC1,-3%[9.22 µM],-4%[10 µM],-8%,nt,16%,nt
CN(Cc1ccccc1)S(=O)(=O)c1cccc2cccnc12,1%[9.22 µM],8%,8.9µM*,22µM*,1%,?
NC(=O)c1c(NC(=O)CSc2nnc(-c3ccco3)n2-c2ccccc2)sc2c1CCC2,-5%,-80%,?,28µM*,?,-10
CS(=O)(=O)CCCCN=C=S,nt,nt,?,-10%,nt,nt
SMILES,HTT aggregate,HTT ATP protect,ALDH1A1 block,HPGD inh,CBFb-RUNX1 inh,PNC inhibitor
COCC(C)NC(=O)c1ccc(N(C)C)cc1 (configuration not stated),?,-22%[10 µM],8.9µM*,22µM*,1%,-4
CCN(CC)c1ccc(NC(=O)CN2CCN(c3nc(C)cc(C)n3)CC2)cc1,-14%,10%,7.9µM*,?,1%,-5
O=C(N/N=C/c1ccccc1)c1c(O)c2ccccc2[nH]c1=O,22µM*,12%[10 µM],2%,-7%,-3%,?
COc1ccc(COc2ccccc2C(N)=O)cc1F,16µM*,nt,2%,-17%,11%,48
O=C(COc1cccnc1[N+](=O)[O-])c1c[nH]c2ccccc12,13%[9.22 µM],9%[10 µM],?,nt,11%,nt
CCN1C(=S)SC(=O)C1=C1C=C(C)N(CCO)C(C)=C1,11%,-20%,16µM*,?,7%,?
COc1ccccc1CNC(=O)C(=O)NCC(c1ccco1)N1CCOCC1 (configuration not stated),-4%,-7%,0%,nt,9%,nt
COc1ccc(/C=C2\N=C(SC)SC2=O)cc1OC,-19%,24%,2%,-14%,2%,?
CCCCCCC(=O)Nc1cc2c(C)cc(=O)oc2cc1C,-3%,22%[10 µM],5µM*,-17%,9%,-119*
CCCCCCNC(=O)Nc1ccc(S(=O)(=O)Nc2ccc(CCNC[C@H](O)COc3ccc(O)cc3)cc2)cc1,nt,-224%,-3%,-19%,-9%,nt
Cc1ccc(-n2nnnc2-c2cccc(C)c2)cc1,16%,-1%,-14%,nt,15%,nt
CCOc1ccc(C(=O)c2cc3ccc(O)cc3oc2=O)cc1,-32%,-29%,21%,nt,1%,nt
Cc1ccn2c(-c3csc(NCc4ccccc4)n3)c(C)nc2c1,11µM*,26%[1.9 µM],?,?,?,?
O=C1NN(C(=O)Nc2ccc(Br)cc2)C(c2ccccc2)C1c1ccccc1 (configuration not stated),nt,nt,nt,nt,8%,nt
